Data published in PubChem BioAssay AID1159580 (chemical genetic matrix, 2015).
“And” between values parts separate entries of the source, which are not always exact repeats. Equal values may be shown once. Out of some 5,500 compounds screened, about 2,000 (36%) were called active. Roughly 18% stayed inconclusive and do not appear here. Rule as the data show it: active = normalized growth mostly below about 0.91 (no sharp cut-off); inconclusive = no clear call, values can overlap the other calls; inactive = mostly above about 0.92. The list shows a part of the results.

Assay: chemical genetic growth profiling, strain panel (AID 1159580);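 also: tested at 20 µM; growth read once vehicle control cultures reached saturation at 30 °C; 1 = growth at the plate median or of vehicle wells; lower values mean less growth of the strain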
Details: S. cerevisiae deletion strains, growth OD

Measured: normalized growth

CN(C)C(=O)Oc1ccc[n+](C)c1
inactive: locus YAL021C, strain ccr4, hits give low values 1 | locus YAL026C, strain drs2, hits give low values 1.01 | locus YAL030W, strain snc1, hits give low values 0.998 | locus YAL040C, strain CLN3, hits give low values 0.966 | locus YBL061C, strain skt5, hits give low values 0.999 | locus YBR009C, strain hhf1, hits give low values 0.996 | locus YBR021W, strain FUR4, hits give low values 1.02 | locus YBR023C, strain chs3, hits give low values 1 | locus YBR171W, strain sec66, hits give low values 1 | locus YBR229C, strain ROT2, hits give low values 1.02 | locus YBR231C, strain swc5, hits give low values 1.03 | locus YBR279W, strain paf1, hits give low values 1 | locus YCL011C, strain gbp2, hits give low values 0.998 | locus YCL016C, strain dcc1, hits give low values 1.01 | locus YCL029C, strain bik1, hits give low values 1.02 | locus YCL061C, strain MRC1 (second series), hits give low values 0.992 | locus YCL061C, strain MRC1, hits give low values 1.01 | locus YCL069W, strain vba3, hits give low values 1 | locus YCR088W, strain abp1, hits give low values 1 | locus YDL005C, strain med2, hits give low values 1 | locus YDL035C, strain GPR1, hits give low values 1.03 | locus YDL040C, strain nat1, hits give low values 1 | locus YDL074C, strain BRE1, hits give low values 1 | locus YDL101C, strain DUN1, hits give low values 1.01 | locus YDL134C, strain PPH21, hits give low values 1.03 | locus YDL185W, strain tfp1, hits give low values 1.01 | locus YDL192W, strain arf1, hits give low values 1.02 | locus YDR001C, strain nth1, hits give low values 1 | locus YDR069C, strain doa4, hits give low values 1 | locus YDR101C, strain arx1, hits give low values 1.02 | locus YDR137W, strain rgp1, hits give low values 1.03 | locus YDR159W, strain sac3, hits give low values 1 | locus YDR162C, strain NBP2, hits give low values 1.02 | locus YDR195W, strain ref2 0.99 | locus YDR297W, strain sur2, hits give low values 0.999 | locus YDR318W, strain mcm21, hits give low values 1.02 | locus YDR334W, strain swr1, hits give low values 1 | locus YDR335W, strain msn5, hits give low values 0.996 | locus YDR363W, strain ESC2, hits give low values 0.885 | locus YDR388W, hits give low values 1.02 | locus YDR392W, strain spt3, hits give low values 0.996 | locus YDR502C, strain sam2, hits give low values 1.02 | locus YEL003W, strain gim4, hits give low values 0.993 | locus YEL037C, strain rad23, hits give low values 0.991 | locus YEL061C, strain CIN8 (second series), hits give low values 0.993 | locus YEL061C, strain CIN8, hits give low values 1.01 | locus YER002W, strain NOP16, hits give low values 1.01 | locus YER015W, strain faa2, hits give low values 0.989 | locus YER016W, strain bim1, hits give low values 1 | locus YER110C, hits give low values 1.03 | locus YER111C, strain swi4, hits give low values 1.02 | locus YER155C, strain BEM2 (second series), hits give low values 0.994 | locus YER155C, strain BEM2, hits give low values 1.02 | locus YER167W, strain BCK2, hits give low values 1.02 | locus YFR010W, strain ubp6, hits give low values 1.01 | locus YGL078C, strain dbp3, hits give low values 1.01 | locus YGL086W, strain mad1, hits give low values 1 | locus YGL167C, strain pmr1, hits give low values 1.01 | locus YGL173C, strain kem1, hits give low values 1.01 | locus YGL227W, strain vid30, hits give low values 1.01 | locus YGL240W, strain doc1, hits give low values 1.01 | locus YGL248W, strain PDE1, hits give low values 1 | locus YGL253W, strain hxk2, hits give low values 1 | locus YGR135W, strain pre9, hits give low values 1.05 | locus YGR229C, strain SMI1, hits give low values 1.01 | locus YGR252W, strain gcn5, hits give low values 1.01 | locus YHR013C, strain ard1, hits give low values 1.01 | locus YHR027C, strain rpn1, hits give low values 1.01 | locus YHR030C, strain SLT2, hits give low values 1.02 and 1.01 | locus YHR079C, strain IRE1 (second series), hits give low values 1.01 | locus YHR079C, strain IRE1, hits give low values 1 | locus YHR094C, strain hxt1, hits give low values 1.02 | locus YHR129C, strain ARP1, hits give low values 1.01 | locus YHR142W, strain chs7, hits give low values 0.994 | locus YHR200W, strain rpn10, hits give low values 1.02 | locus YIL066C, strain RNR3, hits give low values 1.02 | locus YIL073C, strain SPO22, hits give low values 1.06 | locus YIL125W, strain kgd1, hits give low values 1.02 | locus YIR030C, strain dcg1, hits give low values 1.02 | locus YJL092W, strain hpr5, hits give low values 1.02 | locus YJL095W, strain BCK1 (second series), hits give low values 1.01 | locus YJL095W, strain BCK1, hits give low values 0.994 and 1.04 | locus YJL115W, strain asf1, hits give low values 0.993 | locus YJL129C, strain trk1, hits give low values 1.01 | locus YJL134W, strain LCB3, hits give low values 1.01 | locus YJL154C, strain vps35, hits give low values 0.995 | locus YJL164C, strain tpk1, hits give low values 1 | locus YJL166W, strain qcr8, hits give low values 0.996 | locus YJL168C, strain set2, hits give low values 1.01 | locus YJL187C, strain SWE1 (second series), hits give low values 1 | locus YJL187C, strain SWE1, hits give low values 1 | locus YJR043C, strain POL32, hits give low values 1 | locus YJR066W, strain TOR1, hits give low values 0.966
